# Inconclusive results are not listed. The source made the active and inactive calls. Rule for the calls: active = hit-call score of the fitted dose curve at least 0.9, where 1 is the maximum; inconclusive = response in the unintended direction; inactive = score below 0.9.
# Experiments:
# [1] = biological target: rat Opioid Receptor, Non-selective Sodium (Na+) Binding, Oprm1 (gene 25601) (UniProt P33535); test: NVS_GPCR_rOpiate_NonSelectiveNa: NovaScreen (NVS) G Protein-Coupled Receptor Assay for rat Opioid Receptor, Non-selective Sodium (Na+) Binding (AID 2283311)
# In short: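 Rat forebrain membranes, radioligand displacement with filter scintillation counting, 1.5 h incubation. Screened in duplicate at 25 µM; hits then run in concentration-response up to 50 µM; loss of binding fitted versus DMSO.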
# [2] = biological target: rat Neonicotinoid receptor (NNR), Chrna7 (gene 25302) (UniProt Q05941); test: NVS_LGIC_rNNR_BungSens: NovaScreen (NVS) Ligand-Gated Ion Channel Assay for rat Neonicotinoid receptor (NNR) (AID 2283315)
# In short: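 Radioligand displacement binding on rat cortical membranes, 2.5 h incubation, filtration and scintillation counting. Loss of specific binding fitted relative to DMSO.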
# [3] = biological target: Sodium channel protein type 1 subunit alpha (Rattus norvegicus) (UniProt P04774); test: NVS_IC_rNaCh_site2: NovaScreen (NVS) Ion Channel Assay for rat Sodium Channel, Site 2 (NaCh) (AID 2283322);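 note: hit means loss of radioligand binding signal relative to DMSO so AC50 marks displacement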
# In short: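 Membranes: rat forebrain. Format: competitive radioligand displacement, filter separation, scintillation readout, 1 h exposure. Primary screen in duplicate at 25 uM; actives retested in concentration series.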
# [4] = biological target: rat Neurokinin-1 Receptor (NK1), Tacr1 (gene 24807) (UniProt P14600); test: NVS_GPCR_rNK1: NovaScreen (NVS) G Protein-Coupled Receptor Assay for rat Neurokinin-1 Receptor (NK1) (AID 2283309)
# In short: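 Rat submaxillary gland membranes; radioligand displacement read by filter-based scintillation counting after 1 h. Primary screen in duplicate at 25 uM; actives retested in concentration series; loss of binding fitted versus DMSO.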
# [5] = NVS_IC_rCaDHPRCh_L: NovaScreen (NVS) Ion Channel Assay for rat Calcium Channel, Type L, Dihydropyridine Site (CaDHPRCh_L) (AID 2283320)
# In short: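 Radioligand binding to dihydropyridine site on rat cortical membranes, filter-based scintillation counting, 1 h after dosing. Screened in duplicate at 25 uM; actives rerun in concentration-response up to 50 uM. Loss of signal versus DMSO baseline.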
# [6] = biological target: bovine Gamma-Aminobutyric Acid Type A Receptor BDZ, alpha 5 site (GABARa5), GABRA5 (gene 523515) (UniProt Q08E50); test: NVS_LGIC_bGABARa5: NovaScreen (NVS) Ligand-Gated Ion Channel Assay for bovine Gamma-Aminobutyric Acid Type A Receptor BDZ, alpha 5 site (GABARa5) (AID 2283323)
# In short: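 Radioligand competitive displacement binding on bovine hippocampal membranes, read 1 hr after dosing by filter-based scintillation counting. Primary screen at 25 uM in duplicate; actives (e.g. ≥30% inhibition) then run in concentration-response up to 50 uM.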
# [7] = biological target: rat Glutamate, AMPA Site (AMPA), Gria1 (gene 50592) (UniProt P19490); test: NVS_LGIC_rAMPA: NovaScreen (NVS) Ligand-Gated Ion Channel Assay for rat Glutamate, AMPA Site (AMPA) (AID 2283324)
# In short: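 Rat forebrain membranes; radioligand binding read 1 h after dosing by filtration and scintillation counting. Duplicate single-point screen at 25 uM, then concentration-response to 50 uM for threshold hits (e.g. 30% inhibition); loss of signal vs DMSO.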
# NCBI gene 24521 = test: NVS_IC_rKATPCh: NovaScreen (NVS) Ion Channel Assay for rat Potassium Channel, ATP-Sensitive (KATPCh) (AID 2283319)
# In short: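 Rat cortical membranes; radioligand binding at ATP-sensitive K channel site, filter-based scintillation counting 2 h after dosing. Single-point duplicate screen at 25 uM, hits rerun in concentration-response up to 50 uM; loss of signal versus DMSO.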
# [8] = biological target: rat Vasopressin 1 Receptor (V1), Avpr1a (gene 25107) (UniProt P30560); test: NVS_GPCR_rV1: NovaScreen (NVS) G Protein-Coupled Receptor Assay for rat Vasopressin 1 Receptor (V1) (AID 2283316)
# In short: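 Radioligand binding on rat liver membranes, 1.5 h incubation, filter-based scintillation counting. Single 25 uM screen in duplicate; chemicals meeting threshold (e.g. 30% inhibition) run in concentration-response up to 50 uM.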
# [9] = biological target: rat Gamma-Aminobutyric Acid Type B Receptor (GABBR), Gabbr1 (gene 81657) (UniProt Q9Z0U4); test: NVS_GPCR_rGABBR: NovaScreen (NVS) G Protein-Coupled Receptor Assay for rat Gamma-Aminobutyric Acid Type B Receptor (GABBR) (AID 2283301)
# In short: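 Radioligand displacement on rat cortical membranes, 1 h, filter-based scintillation counting. Primary screen at 25 uM in duplicate; compounds passing threshold re-tested in concentration-response up to 50 uM; loss of binding fitted against DMSO.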
# [10] = biological target: rat Somatostatin Receptor (SST), Sstr1 (gene 25033) (UniProt P28646); test: NVS_GPCR_rSST: NovaScreen (NVS) G Protein-Coupled Receptor Assay for rat Somatostatin Receptor (SST) (AID 2283314)
# In short: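 Rat forebrain membranes; radioligand displacement read by filter-based scintillation counting 1 h after dosing. Primary screen in duplicate at 25 uM. Actives (e.g., 30% inhibition) were rerun as concentration-response to 50 uM max and fitted against DMSO.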
# [11] = biological target: rat Adrenergic Receptor, Alpha 2 (Adra2), Non-selective Binding, Adra2a (gene 25083) (UniProt P22909); test: NVS_GPCR_rAdra2_NonSelective: NovaScreen (NVS) G Protein-Coupled Receptor Assay for rat Adrenergic Receptor, Alpha 2 (Adra2), Non-selective Binding (AID 2283299)
# In short: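 Rat cortical membranes, radioligand competitive displacement read by filter-based scintillation counting 1.25 hours after dosing. Primary screen in duplicate at 25 uM; actives followed up in concentration series.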
# [12] = biological target: rat Neurokinin-3 Receptor (NK3), Tacr3 (gene 24808) (UniProt P16177); test: NVS_GPCR_rNK3: NovaScreen (NVS) G Protein-Coupled Receptor Assay for rat Neurokinin-3 Receptor (NK3) (AID 2283310)
# In short: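 Rat cortical membranes; radioligand binding with filtration and scintillation counting, 2 h after dosing. Primary screen in duplicate at 25 uM, then concentration-response up to 50 uM; loss of binding signal relative to DMSO.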
# Chain of rat Glutamate, AMPA Site (AMPA), Gria1 (gene 50592) (P19490 whole entry, looked up): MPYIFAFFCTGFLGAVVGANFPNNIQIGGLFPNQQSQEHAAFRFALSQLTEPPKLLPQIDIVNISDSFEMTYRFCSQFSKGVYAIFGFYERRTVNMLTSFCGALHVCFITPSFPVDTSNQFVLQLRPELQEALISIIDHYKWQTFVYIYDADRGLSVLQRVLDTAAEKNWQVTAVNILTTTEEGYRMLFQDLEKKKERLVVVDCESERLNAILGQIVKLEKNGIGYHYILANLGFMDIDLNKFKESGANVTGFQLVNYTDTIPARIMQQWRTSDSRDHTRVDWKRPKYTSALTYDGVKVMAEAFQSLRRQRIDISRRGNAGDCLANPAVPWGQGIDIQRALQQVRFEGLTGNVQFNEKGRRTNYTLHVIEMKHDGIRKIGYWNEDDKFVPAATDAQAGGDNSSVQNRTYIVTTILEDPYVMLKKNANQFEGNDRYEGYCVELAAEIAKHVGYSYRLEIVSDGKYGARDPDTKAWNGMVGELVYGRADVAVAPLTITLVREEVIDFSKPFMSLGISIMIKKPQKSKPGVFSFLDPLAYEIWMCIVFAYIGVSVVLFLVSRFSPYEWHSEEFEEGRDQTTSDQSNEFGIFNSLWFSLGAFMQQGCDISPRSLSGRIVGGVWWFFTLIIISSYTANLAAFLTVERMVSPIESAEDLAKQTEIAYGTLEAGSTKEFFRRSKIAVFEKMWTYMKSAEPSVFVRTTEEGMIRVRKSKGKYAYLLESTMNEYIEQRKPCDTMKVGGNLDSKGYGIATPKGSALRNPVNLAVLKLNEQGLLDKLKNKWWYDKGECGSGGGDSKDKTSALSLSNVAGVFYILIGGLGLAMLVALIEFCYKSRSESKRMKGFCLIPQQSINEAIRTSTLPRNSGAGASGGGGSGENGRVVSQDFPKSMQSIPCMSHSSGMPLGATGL
# Chain of rat Neurokinin-1 Receptor (NK1), Tacr1 (gene 24807) (P14600 whole entry, looked up): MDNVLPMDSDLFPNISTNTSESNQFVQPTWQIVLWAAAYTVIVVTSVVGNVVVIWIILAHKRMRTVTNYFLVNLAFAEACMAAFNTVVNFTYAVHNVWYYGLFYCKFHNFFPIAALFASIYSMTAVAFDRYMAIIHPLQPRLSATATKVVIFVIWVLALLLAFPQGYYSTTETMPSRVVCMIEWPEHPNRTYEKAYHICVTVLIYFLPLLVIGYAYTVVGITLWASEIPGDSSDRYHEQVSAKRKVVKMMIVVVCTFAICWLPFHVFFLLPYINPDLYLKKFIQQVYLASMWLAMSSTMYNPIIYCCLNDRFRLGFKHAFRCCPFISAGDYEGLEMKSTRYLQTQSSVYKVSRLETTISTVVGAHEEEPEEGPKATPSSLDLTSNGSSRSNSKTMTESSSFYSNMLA
# Chain of rat Opioid Receptor, Non-selective Sodium (Na+) Binding, Oprm1 (gene 25601) (P33535 whole entry, looked up): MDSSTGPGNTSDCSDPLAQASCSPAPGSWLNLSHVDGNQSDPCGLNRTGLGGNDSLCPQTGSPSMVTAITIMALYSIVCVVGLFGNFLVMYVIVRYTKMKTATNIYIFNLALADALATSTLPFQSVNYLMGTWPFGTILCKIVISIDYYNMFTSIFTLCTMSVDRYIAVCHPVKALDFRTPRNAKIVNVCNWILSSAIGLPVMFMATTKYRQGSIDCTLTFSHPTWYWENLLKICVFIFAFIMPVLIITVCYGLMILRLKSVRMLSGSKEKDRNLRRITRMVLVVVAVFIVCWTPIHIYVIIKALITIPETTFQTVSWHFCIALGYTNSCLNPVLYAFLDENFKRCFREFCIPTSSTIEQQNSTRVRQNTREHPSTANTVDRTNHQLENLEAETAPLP
# Chain of rat Neonicotinoid receptor (NNR), Chrna7 (gene 25302) (Q05941 whole entry, looked up): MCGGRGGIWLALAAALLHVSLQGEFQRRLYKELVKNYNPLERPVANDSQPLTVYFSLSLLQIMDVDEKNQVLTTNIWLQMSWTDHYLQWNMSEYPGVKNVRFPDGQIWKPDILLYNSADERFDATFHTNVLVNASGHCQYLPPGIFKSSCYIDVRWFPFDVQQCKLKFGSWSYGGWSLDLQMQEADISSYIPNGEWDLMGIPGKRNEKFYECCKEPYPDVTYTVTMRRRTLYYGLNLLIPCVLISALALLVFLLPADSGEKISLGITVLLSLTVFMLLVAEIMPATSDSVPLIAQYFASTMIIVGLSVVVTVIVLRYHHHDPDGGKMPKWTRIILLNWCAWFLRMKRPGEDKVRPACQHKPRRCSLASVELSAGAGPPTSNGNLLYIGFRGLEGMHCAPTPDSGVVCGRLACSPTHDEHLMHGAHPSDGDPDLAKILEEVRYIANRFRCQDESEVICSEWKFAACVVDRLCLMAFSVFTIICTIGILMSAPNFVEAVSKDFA
# Chain of rat Somatostatin Receptor (SST), Sstr1 (gene 25033) (P28646 whole entry, looked up): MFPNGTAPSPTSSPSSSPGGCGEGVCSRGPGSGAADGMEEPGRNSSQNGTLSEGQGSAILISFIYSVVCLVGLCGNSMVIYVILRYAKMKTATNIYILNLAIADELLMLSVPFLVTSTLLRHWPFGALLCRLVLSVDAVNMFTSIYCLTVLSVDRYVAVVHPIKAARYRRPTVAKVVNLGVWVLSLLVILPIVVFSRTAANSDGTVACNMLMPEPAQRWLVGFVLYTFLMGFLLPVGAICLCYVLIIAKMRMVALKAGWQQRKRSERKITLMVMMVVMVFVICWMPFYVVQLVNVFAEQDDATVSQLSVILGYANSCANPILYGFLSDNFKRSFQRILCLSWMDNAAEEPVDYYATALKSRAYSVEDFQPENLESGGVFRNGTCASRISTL
# Chain of rat Adrenergic Receptor, Alpha 2 (Adra2), Non-selective Binding, Adra2a (gene 25083) (P22909 whole entry, looked up): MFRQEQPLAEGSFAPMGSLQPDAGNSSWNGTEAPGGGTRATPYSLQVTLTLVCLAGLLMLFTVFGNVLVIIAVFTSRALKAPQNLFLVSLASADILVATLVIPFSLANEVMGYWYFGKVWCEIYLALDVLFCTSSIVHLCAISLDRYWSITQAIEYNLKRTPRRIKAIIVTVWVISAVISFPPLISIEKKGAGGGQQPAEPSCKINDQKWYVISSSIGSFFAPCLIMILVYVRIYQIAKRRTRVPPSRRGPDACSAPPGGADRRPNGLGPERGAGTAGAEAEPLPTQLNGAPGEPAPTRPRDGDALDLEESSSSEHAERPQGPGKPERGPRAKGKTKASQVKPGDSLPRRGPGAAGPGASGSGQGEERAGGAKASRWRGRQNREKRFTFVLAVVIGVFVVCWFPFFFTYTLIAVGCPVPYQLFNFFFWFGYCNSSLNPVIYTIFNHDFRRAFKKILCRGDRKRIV
# Chain of rat Neurokinin-3 Receptor (NK3), Tacr3 (gene 24808) (P16177 whole entry, looked up): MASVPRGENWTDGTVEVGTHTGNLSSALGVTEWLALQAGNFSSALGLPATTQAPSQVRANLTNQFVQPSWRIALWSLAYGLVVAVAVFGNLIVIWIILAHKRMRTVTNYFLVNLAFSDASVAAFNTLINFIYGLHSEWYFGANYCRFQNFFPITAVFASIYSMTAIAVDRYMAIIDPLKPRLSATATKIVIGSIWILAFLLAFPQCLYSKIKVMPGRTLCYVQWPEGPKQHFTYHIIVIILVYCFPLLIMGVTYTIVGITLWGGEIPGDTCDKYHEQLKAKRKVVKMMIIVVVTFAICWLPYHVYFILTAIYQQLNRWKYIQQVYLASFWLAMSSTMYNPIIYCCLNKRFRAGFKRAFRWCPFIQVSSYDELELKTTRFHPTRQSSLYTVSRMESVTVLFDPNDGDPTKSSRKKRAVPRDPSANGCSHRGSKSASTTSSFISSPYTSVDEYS
# Chain of rat Vasopressin 1 Receptor (V1), Avpr1a (gene 25107) (P30560 whole entry, looked up): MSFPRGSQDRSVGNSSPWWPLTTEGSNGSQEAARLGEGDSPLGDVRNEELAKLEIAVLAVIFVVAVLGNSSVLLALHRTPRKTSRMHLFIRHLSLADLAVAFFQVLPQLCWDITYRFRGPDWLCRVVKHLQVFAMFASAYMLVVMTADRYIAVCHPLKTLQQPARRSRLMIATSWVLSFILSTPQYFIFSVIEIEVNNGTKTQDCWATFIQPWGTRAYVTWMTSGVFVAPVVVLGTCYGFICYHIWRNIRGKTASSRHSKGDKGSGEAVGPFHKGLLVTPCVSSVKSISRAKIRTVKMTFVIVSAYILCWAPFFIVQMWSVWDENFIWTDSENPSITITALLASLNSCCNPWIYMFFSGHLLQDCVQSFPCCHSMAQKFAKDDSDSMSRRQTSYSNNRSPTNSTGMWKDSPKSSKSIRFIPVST
# Chain of rat Gamma-Aminobutyric Acid Type B Receptor (GABBR), Gabbr1 (gene 81657) (Q9Z0U4 whole entry, looked up): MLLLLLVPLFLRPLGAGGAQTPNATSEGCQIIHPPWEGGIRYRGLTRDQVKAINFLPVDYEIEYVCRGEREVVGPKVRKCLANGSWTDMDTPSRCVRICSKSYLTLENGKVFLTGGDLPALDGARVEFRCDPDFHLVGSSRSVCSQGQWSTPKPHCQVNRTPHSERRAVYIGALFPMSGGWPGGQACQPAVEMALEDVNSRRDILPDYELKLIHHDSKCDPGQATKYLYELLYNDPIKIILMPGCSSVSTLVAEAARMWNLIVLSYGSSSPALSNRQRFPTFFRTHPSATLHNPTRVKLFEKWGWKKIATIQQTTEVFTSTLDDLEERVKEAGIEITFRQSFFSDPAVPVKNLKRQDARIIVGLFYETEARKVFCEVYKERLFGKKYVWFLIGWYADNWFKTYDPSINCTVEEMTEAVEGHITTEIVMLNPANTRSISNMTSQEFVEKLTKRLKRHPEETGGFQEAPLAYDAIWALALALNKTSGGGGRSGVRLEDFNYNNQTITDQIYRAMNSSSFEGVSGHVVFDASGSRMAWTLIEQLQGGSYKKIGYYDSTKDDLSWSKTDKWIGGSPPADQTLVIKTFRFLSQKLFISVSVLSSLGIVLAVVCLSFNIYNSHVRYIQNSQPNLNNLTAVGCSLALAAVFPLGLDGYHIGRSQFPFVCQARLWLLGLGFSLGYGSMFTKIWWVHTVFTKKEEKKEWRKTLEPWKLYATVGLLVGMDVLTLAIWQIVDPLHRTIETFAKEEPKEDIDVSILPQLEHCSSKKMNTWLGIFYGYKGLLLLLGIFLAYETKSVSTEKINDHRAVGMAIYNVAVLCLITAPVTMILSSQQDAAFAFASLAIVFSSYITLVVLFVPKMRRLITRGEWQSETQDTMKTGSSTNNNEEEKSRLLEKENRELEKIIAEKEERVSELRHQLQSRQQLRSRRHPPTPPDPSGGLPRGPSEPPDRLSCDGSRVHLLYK
compound,measurement,setting,value
CC(=O)S[C@@H]1CC2=CC(=O)CC[C@]2(C)[C@H]2CC[C@@]3(C)[C@@H](CC[C@@]34CCC(=O)O4)[C@H]12,AC50,[1],17.8 µM (active)
same,AC50,[2],17.1 µM (active)
same,AC50,[3],8.6 µM (active)
Oc1ccc(C(c2ccc(O)cc2)C(Cl)(Cl)Cl)cc1,AC50,[4],39.4 µM (active)
same,AC50,[5],6.47 µM (active)
same,outcome,[6],inactive
same,outcome,[7],inactive
COC(=O)c1ccccc1C(=O)O,AC50,NCBI gene 24521,25 µM (active)
CCOC(=O)c1ccc(O)cc1,outcome,[1],inactive
N#CSCSc1nc2ccccc2s1,AC50,[8],2.34 µM (active)
CCOC(=O)NCCOc1ccc(Oc2ccccc2)cc1,outcome,[3],inactive
CCCCCOC(=O)COc1cc(N2C(=O)C3=C(CCCC3)C2=O)c(F)cc1Cl,outcome,[7],inactive
CN(C)C(=O)Nc1ccc(Cl)c(Cl)c1,outcome,NCBI gene 24521,inactive
C#C[C@]1(O)CC[C@H]2[C@@H]3CCC4=CC(=O)CC[C@@H]4[C@H]3CC[C@@]21CC,outcome,[4],inactive
COC(=O)c1ccccc1S(=O)(=O)NC(=O)Nc1nc(OC(F)F)cc(OC(F)F)n1,outcome,[9],inactive
same,AC50,[10],36.3 µM (active)
CC(C)(C)[C@@H](O)[C@@H](Cc1ccc(Cl)cc1)n1cncn1,outcome,[10],inactive
S=C([S-])NCCNC(=S)[S-].[Mn+2],outcome,[11],inactive
same,outcome,[12],inactive
same,outcome,[7],inactive
N[C@@H](Cc1cc(I)c(Oc2ccc(O)c(I)c2)c(I)c1)C(=O)O,outcome,[2],inactive
